Test results taken from PubChem BioAssay AID602340 (Broad Institute, 2012).
The whole screen tested about 330,000 compounds, of which about 2,600 (0.79%) were called active. The full list was thinned out, with actives kept by preference. Values without a mark were called inactive.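 How the source made its calls: active means mean ATP rescue above about 67%, or every replicate alone reaching that limit (limit read from the data, passing the limit was not always enough); inconclusive means no clear call, values can overlap the other calls; inactive means mean under the limit and some replicate under it.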

Assay: suppressors of statin myotoxicity in C2C12 myotubes, primary screen, cell-based, single point, plate reader (AID 602340);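 further: myotubes were challenged with 10 µM simvastatin during compound exposure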
Conditions: C2C12 myotubes + simvastatin, ATP luminescence, 48 h; at 7.49 µM; active compounds read high; scaled: DMSO 0, geranylgeraniol control 100

| SMILES | rescue of ATP level |
| --- | --- |
| O=C(C[C@@H]1C=C[C@H](NC(=O)c2ccc3c(c2)OCO3)[C@H](CO)O1)NCc1ccc(Oc2ccccc2)cc1 | 8.65% |
| CCOC(=O)c1ccn(-c2nc(-c3ccco3)cc(C(F)(F)F)n2)n1 | 122% (active) |
| CO[C@H]1CN(C)C(=O)c2cc(NC(=O)C3CCOCC3)ccc2OC[C@@H](C)N(Cc2cccnc2)C[C@@H]1C | 11.4% |
| Cc1cc(=O)n2c3c(cccc13)CCC2 | 0.243% |
| COc1ccc(S(=O)(=O)N(C)C[C@H]2Oc3c(NC(=O)C4CCOCC4)cccc3C(=O)N([C@@H](C)CO)C[C@@H]2C)cc1 | -29.4% |
| CO[C@@H]1CN(C)C(=O)c2cc(NS(=O)(=O)CC(F)(F)F)ccc2OC[C@@H](C)N(Cc2ccccn2)C[C@H]1C | -12.7% |
| CCCC#Cc1ccc2c(c1)O[C@@H](CN(C)CC1CC1)[C@@H](C)CN([C@H](C)CO)S2(=O)=O | 33.5% |
| CCCNC(=O)N[C@@H]1C=C[C@H](CC(=O)NC2CCC2)O[C@H]1CO | 1.32% |
| CS(=O)(=O)c1ccc(C(=O)NNC(=O)c2cccs2)cc1 | 19.1% |
| COc1ccc(NCCc2ccccn2)cc1 | -1.75% |
| C[C@@H]1CCCCO[C@@H](CN(C)C(=O)NC2CCCCC2)[C@H](C)CN([C@H](C)CO)C(=O)c2cc(NC(=O)Nc3cccc4ccccc34)ccc2O1 | -71% |
| Cn1c(=O)n(C)c2cc(/C=N/NC(=O)c3cccc(Br)c3)ccc21 | 70.7% (active) |
| CCC1(CC)NC(=O)N(CC(=O)OCC(=O)Nc2ccc(C(F)(F)F)cc2)C1=O | 115% (active) |
| COc1ccc(/C(O)=C2/C(=O)C(=O)N(CCCN(C)C)C2c2ccccc2)cc1OC (stereo unspecified) | 14.8% |
| COc1ccc(C(=O)Nc2ccc3c(c2)OC[C@H](C)N(C(C)=O)C[C@@H](C)[C@@H](OC)CN(C)C3=O)cc1 | -4.78% |
| CO[C@@H]1CN(C)C(=O)c2cc(NC(=O)NC(C)C)ccc2OC[C@@H](C)N(CC2CC2)C[C@@H]1C | 3.47% |
| Cc1c(Cl)c([N+](=O)[O-])nn1Cc1ccc(C(=O)N/N=C\c2cc(Cl)ccc2O)o1 | 74.2% (active) |
| CN1C(C(=O)NCc2ccco2)CC2Cn3c(nc4ccccc43)C21 (stereo unspecified) | 2.87% |
| Cc1ccc(NC(=O)C(=O)NCc2ccco2)c(C)c1 | 9.27% |
| CC1(C(=O)O)CCCN(C(=O)/C=C/c2ccccc2)C1 (stereo unspecified) | 2.47% |
| O=C(Nc1ccccc1F)N1C[C@H]2[C@@H](c3ccccc31)[C@H](CO)N2C(=O)c1ccccn1 | 45.1% |
| C[C@@H]1CN([C@@H](C)CO)C(=O)Cc2cc(NS(=O)(=O)c3ccc(Cl)cc3)ccc2O[C@H]1CN(C)Cc1ccc(C(F)(F)F)cc1 | 96.2% (active) |
| CCOc1ccc(NC(=O)c2ccc(NC(=O)COC(=O)c3ccc(NC(=O)CC#N)cc3)cc2)cc1 | -8.99% |

| SMILES | rescue of ATP level |
| --- | --- |
| OCCCNc1nc(-c2ccccc2)c2cc(Cl)ccc2n1 | 1.1% |
| CCCN1[C@H](C(=O)N[C@H](C)c2ccccc2)[C@@H](CO)[C@@H]2Cn3c(ccc(-c4cccc(F)c4)c3=O)[C@@H]21 | 25.4% |
| CC(C)CC#Cc1cnc2c(c1)C(=O)N([C@H](C)CO)C[C@H](C)[C@H](CN(C)CC1CCOCC1)O2 | 17.7% |
| C=CCNC(=S)N/N=C/c1ccc(OCc2ccccc2)cc1 | 106% (active) |
| O=C(Nc1nnc(Cc2ccc(Cl)cc2)s1)c1cccnc1 | 0.36% |
| C/C=C/c1ccc2c(c1)O[C@@H](CN(C)C(=O)c1ccncc1)[C@@H](C)CN([C@H](C)CO)S2(=O)=O | -3.45% |
| CO[C@H]1CN(C)C(=O)c2ccc(NS(C)(=O)=O)cc2OC[C@@H](C)N(C(=O)c2ccc3c(c2)OCO3)C[C@@H]1C | -7.88% |
| CCn1nnnc1SCC(=O)Nc1ccc(N(C)C)cc1 | -19% |
| CNC(=O)C[C@H]1CC[C@H]2[C@H](COc3ccc(NC(=O)Nc4ccc(F)cc4)cc3C(=O)N2C)O1 | 17.2% |
| COC(=O)c1cnn2c(C(F)(F)F)cc(-c3ccco3)nc12 | 0.418% |
| Cc1ccc(S(=O)(=O)N(C)CC(=O)NC2CCCC2)cc1 | 96.1% (active) |
| C[C@@H]1CN([C@H](C)CO)S(=O)(=O)c2ccc(C#CCC3CCCC3)cc2O[C@H]1CN(C)Cc1ccc(C(=O)O)cc1 | 3.68% |
| C[C@@H]1CN([C@@H](C)CO)C(=O)Cc2cc(NC(=O)CCCCCC(=O)Nc3ccccc3N)ccc2O[C@H]1CN(C)C(=O)Nc1ccc(C(F)(F)F)cc1 | -13.1% |
| CO[C@H]1CN(C)C(=O)c2ccc(NC(=O)c3ccccc3F)cc2OC[C@H](C)N(C(=O)c2ccccc2F)C[C@H]1C | -0.874% |
| COc1ccc(C2=NN(C(=O)CSc3nc(=O)n4ccc(C)cc4n3)C(c3ccc(C)cc3)C2)cc1 (stereo unspecified) | 34.4% |
| Cc1ccc(SCC(=O)NC(=O)NCc2ccco2)c(C)c1 | 95.8% (active) |
| CCc1ccc(N2CC(C(=O)N3CCCCCC3)CC2=O)cc1 (stereo unspecified) | -5.19% |
| C[C@H](CO)N1C[C@H](C)[C@@H](CN(C)Cc2cccc(F)c2)Oc2cc(C#CC3CC3)ccc2S1(=O)=O | -17.1% |
| Cc1noc(C)c1NC(=O)N[C@H]1CC[C@H](CC(=O)N2CCCCC2)O[C@@H]1CO | 0.234% |
| O=C(Nc1ccccc1F)N[C@@H]1CC[C@H](CCNC(=O)C2CC2)O[C@@H]1CO | 3.31% |
| CCOC(=O)CSc1nc2ccc(C)cc2[nH]1 | 11.3% |
| CN(C)C(=O)[C@@H]1[C@@H](CO)[C@@H]2Cn3c(ccc(-c4ccccc4F)c3=O)[C@@H]2N1C(=O)C1CC1 | -6.7% |
| Fc1ccccc1COc1cccc2cccnc12 | 8.73% |
